Inconclusive results are not listed. Values without a mark were called inactive. Active and inactive are the calls of the source. Calls come from the whole dose curve; as a rule, active = well fitted inhibition curve with a large enough effect in the signal ratio in the repeat runs; inconclusive = weak or mixed curves, or effect the other way; inactive = flat fitted curve, though single readings scatter; the % refers to the signal ratio.
Assay: qHTS assay for small molecule disruptors of the mitochondrial membrane potential (AID 720635)
Details: HepG2 mitochondrial membrane potential, Mito-MPS dye ratio; series mostly up to 83.2 µM; ratio activity, negative = MMP loss: at the top concentration
Description: U.S. Tox21 Program National Center for Advancing Translational Sciences [NCATS] NIH Chemical Genomics Center [NCGC] U.S. Environmental Protection Agency [EPA] National Institutes of Environmental Health Sciences [NIEHS] National Toxicology Program [NTP] U.S. Food and Drug Administration [FDA] Tox21 Assay Overview: Mitochondrial membrane potential (MMP), one of the parameters for mitochondrial function, is generated by mitochondrial electron transport chain that creates an electrochemical gradient by a series of redox reactions. This gradient drives the synthesis of ATP, a crucial molecule for various cellular processes. Measuring MMP in living cells is commonly used to assess the effect of chemicals on mitochondrial function. […] The dye accumulates in the mitochondria of healthy cells as aggregates, with red fluorescence. The mitochondrial potential collapses and the dye can no longer accumulate in the mitochondria and remains in the cytoplasm in monomers, with green fluorescence.
Tox21 Assay Protocol Summary: 2,000 HepG2 cells in 5 uL/well were dispensed into black, clear-bottom 1536-well plates using a Multidrop Combi (Thermo Scientific) dispenser. The assay plates were incubated overnight at 37C to allow cells to attach to the wells, followed by the transfer of 23 nL compound or DMSO vehicle by a pin tool (Kalypsys). The plates were incubated for 1 hr at 37C and 5% CO2, followed by the addition of 5 uL of 2X Mito-MPS dye (BD Biosciences) into each well using Flying Reagent Dispenser (Aurora Discovery) and then following 30 min incubation at 37C. Fluorescence intensity (490nm excitation and 535nm emission for monomers; and 540nm excitation and 590nm emissions for aggregates) was measured using an Envision plate reader.
% is set by controls: 0 for no effect and ±100 for the full control effect; potency is the fitted concentration of half-maximal effect.

Row | Structure (SMILES) | ratio activity, negative = MMP loss | Potency
1 | CCN(CC)CCNC(=O)COc1ccc(OC)cc1 | 13.6% | 
2 | O=C1CCCCCCCCCCOCCCCO1 | -6.17% | 
3 | COc1cc(C(=O)NC2CCN(C)CC2)ccc1Nc1ncc2c(n1)N(C1CCCC1)CC(F)(F)C(=O)N2C |  | 44.5 µM (active)
4 | C=C(C)C(=O)OCCOCCOC(=O)C(=C)C | 13.1% | 
5 | O=[N+]([O-])c1ccc(O/N=C/c2cc(Br)c(O)c(Br)c2)c([N+](=O)[O-])c1 |  | 0.859 µM (active)
6 | CCCCCCC(C)(C)C(=O)O | -8.64% | 
7 | Nc1cccc2c1CN(C1CCC(=O)NC1=O)C2=O (stereo not given) | -7.52% | 
8 | CCOC(=O)/C=C/C(=O)OCC | 18% | 
9 | c1ccc2c(c1)CCc1ccccc1N2 |  | 19.4 µM (active)
10 | COc1ncnc(NS(=O)(=O)c2ccc(N)cc2)c1OC | 10.6% | 
11 | CCOC(=O)c1ccc(C#Cc2ccc3c(c2)C(C)(C)CCS3)nc1 |  | 29.8 µM (active)
12 | CCOC(=O)[C@H](CCc1ccccc1)N[C@@H](C)C(=O)N(CC(=O)O)C1Cc2ccccc2C1 | 12.1% | 
13 | CCOC(=O)c1ccc(I)cc1 | -12.5% [at 95.3 µM] | 
14 | Cc1ccc(OC(=O)c2ccccc2O)cc1 | -9.4% | 
15 | Cc1ccc(C(C)(C)O)cc1 | 12% | 
16 | O=C1c2ccccc2C(=O)C1c1nc2ccccc2c(Br)c1O |  | 21.7 µM (active)
17 | CC(CCC(=O)O)C(=O)O (stereo not given) | -7.67% | 
18 | CC[N+](CC)(CCNC(=O)C(=O)NCC[N+](CC)(CC)Cc1ccccc1Cl)Cc1ccccc1Cl | -3.94% | 
19 | C[C@@]12CCC[C@H]1[C@@H]1CC[C@H]3C[C@@H](O)CC[C@]3(C)[C@H]1CC2 | -23.9% | 
20 | O=C(CCCN1CC=C(n2c(=O)[nH]c3ccccc32)CC1)c1ccc(F)cc1 | 24.6% | 

Row | Structure (SMILES) | ratio activity, negative = MMP loss | Potency
21 | CC(C)(C)C(=O)C(=O)O | 16.7% | 
22 | O=C(CCc1ccc(O)cc1)c1c(O)cc(O)cc1O |  | 3.13 µM (active)
23 | Nc1nnc(-c2ccc([N+](=O)[O-])o2)o1 |  | 61.1 µM (active)
24 | CCOC(=O)C1=C(C)NC(C)=C(C(=O)OC)C1c1cccc(Cl)c1Cl (stereo not given) |  | 19.7 µM (active)
25 | CC1(C)[C@@H](OC(=O)CCC(=O)O)CC[C@]2(C)[C@H]3C(=O)C=C4[C@@H]5C[C@@](C)(C(=O)O)CC[C@]5(C)CC[C@@]4(C)[C@]3(C)CC[C@@H]12 | -14.1% [at 39.1 µM] | 
26 | Cc1[nH]cnc1CN1CCc2c(c3ccccc3n2C)C1=O | -10.8% | 
27 | CC(=O)Oc1ccc([N+](=O)[O-])cc1CCl |  | 54.5 µM (active)
28 | O=C=Nc1cccc(C(F)(F)F)c1 |  | 2.15 µM (active)
29 | Cc1cc(O)ccc1O | 18.5% [at 95.3 µM] | 
30 | CCCCCCCCCI | -14.8% [at 95.3 µM] | 
31 | CCc1ccccc1 | 7.46% [at 95.3 µM] | 
32 | O=C1c2ccccc2C(=O)C1c1ccc(Br)cc1 | -22.5% | 
33 | Nc1nc2ccc([N+](=O)[O-])cc2s1 |  | 4.33 µM (active)
34 | CC(=O)OCC[N+](C)(C)C | 7.37% | 
35 | CC(=O)OCC(=O)NCCCOc1cccc(CN2CCCCC2)c1 |  | inactive
36 | O=c1cc(-c2ccccc2)oc2ccc3ccccc3c12 |  | 8.63 µM (active)
37 | CC1(C)[C@H](C(=O)O)N2C(=O)C[C@H]2S1(=O)=O | 10.7% | 
38 | CCC1CO1 (stereo not given) | 7.57% | 
39 | CC(CN(C)C)C(C)(O)Cc1ccc(Cl)cc1 (stereo not given) | 7.46% | 
40 | O=c1[nH]ncc2ccccc12 | 13.3% | 
